{
  "source": "PubChem BioAssay (NCATS)",
  "note": "Records with an inconclusive call do not appear. A call without a number means that no potency is given here. A number with no mark means an inactive call. Active and inactive are the calls of the source. Calls follow the shape of the dose curve; as a rule, active = well fitted cell-killing curve with a large enough effect; inconclusive = small, poorly fitted or top-dose-only effect, or effect the other way; inactive = flat fitted curve, though single readings scatter. Potency is read from the fitted curve at half-maximal effect.",
  "data": [
    {"system": "C33A", "assay": "Primary qHTS to identify gynecologic anti-cancer compounds using libraries of approved drugs and bioactive compounds (AID 1345084); also: nearly all actives have a fitted effect of over 55% in size", "settings": "Gynecologic cancer cell panel viability, ATPlite luminescence, 48 h; series mostly up to 57.5 µM", "procedure,_shortened": "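Luminescence from the ATPlite ATP-monitoring reagent indicates viable cell number; lower signal means cytotoxicity. Cells received compound 16 h after seeding and were exposed for 48 h across five concentrations.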", "values": [
      {"smiles": "CCC(COC)n1nnc2c(Nc3ccc(OC)cc3C)nc(C)cc21", "note": "(stereo not given)", "Potency": "inactive"},
      {"smiles": "NC1CCC(Nc2cc(-c3cccc(NCc4cccc(F)c4)n3)c(Cl)cn2)CC1", "note": "(stereo not given)", "Potency": "1.26 µM (active)"},
      {"smiles": "O=C1C=CC2OC(c3ccccc3)C(O)C2O1", "note": "(stereo not given)", "Potency": "inactive"},
      {"smiles": "C/C=C/C1=CC2=C(CO1)C(=O)C(C)(O)C(OC(=O)c1c(C)cc(OC)cc1O)C2", "note": "(stereo not given)", "Potency": "inactive"},
      {"smiles": "COc1c2c(c(C)c3c1C(=O)OC3)OC1(C)CC(O)C34OC(OC)(CC(OC(C)=O)C3(C)C1C2)OC4(C)C", "note": "(stereo not given)", "Potency": "inactive"},
      {"smiles": "C/C=C/c1ccc2c(c1)[C@@H](C)[C@H](c1ccc(O)cc1)O2", "Potency": "inactive"},
      {"smiles": "CC(C)S(=O)(=O)N[C@H]1CCOC[C@@H]1c1ccc(-c2ccc(C#N)s2)cc1", "Potency": "inactive"},
      {"smiles": "COc1ccc([C@H]2CNC(=O)C2)cc1OC1CCCC1", "Potency": "inactive"},
      {"smiles": "N=c1nc2n(cc1F)C1OC(CO)C(O)C1O2", "note": "(stereo not given)", "Potency": "inactive"},
      {"smiles": "CC(C)CCC(=O)CC1c2ccccc2C(=O)N1c1ccc2ccc(Cl)nc2n1", "note": "(stereo not given)", "Potency": "inactive"},
      {"smiles": "CC1(C)CC[C@]2(C(=O)O[C@@H]3O[C@H](CO)[C@@H](O)[C@H](O)[C@H]3O)CC[C@]3(C)C(=CCC4[C@@]5(C)CC[C@H](O[C@@H]6O[C@H](C(=O)O)[C@@H](O)[C@H](O)[C@H]6O)C(C)(C)C5CC[C@]43C)C2C1", "note": "(stereo not given in full)", "activity change, negative = cytotoxicity": "3.23% [at 11.6 µM]"},
      {"smiles": "COc1ccc(CCC(=O)c2c(O)cc(O)cc2O[C@@H]2O[C@H](CO)[C@@H](O)[C@H](O)[C@H]2O)cc1", "Potency": "inactive"},
      {"smiles": "C=C1C[C@]23C[C@H]1CC[C@H]2[C@@]12CC[C@H](O)[C@@](C)(C(=O)O1)[C@H]2[C@@H]3C(=O)O", "Potency": "inactive"},
      {"smiles": "CC(O)(CC(=O)O)CC(=O)OCc1ccc(O[C@@H]2O[C@H](CO)[C@@H](O)[C@H](O)[C@H]2O)cc1", "note": "(stereo not given in full)", "Potency": "inactive"},
      {"smiles": "C[C@@H]1CC[C@]2(C(=O)OC3OC(CO)C(O)C(O)C3O)CC[C@]3(C)C(=CCC4[C@@]5(C)CC[C@H](O)[C@](C)(C(=O)O)C5CC[C@]43C)C2[C@]1(C)O", "note": "(stereo not given in full)", "Potency": "inactive"},
      {"smiles": "C[C@@]12CC[C@@H]3[C@@](CC[C@H]4[C@@]3(C)CCC[C@@]4(C)C(=O)O)(CC1=O)C2", "Potency": "inactive"},
      {"smiles": "C=C1C(OC2OCC(O)C(O)C2O)CC2C(C)(C)C(O)CCC2(C)C1CC/C(C)=C\\CO", "note": "(stereo not given)", "Potency": "inactive"},
      {"smiles": "CC1(C)[C@@H](O)CC[C@]2(C)[C@H]3CC=C4[C@@H]5C[C@](C)(C(=O)O)CC[C@]5(C)CC[C@@]4(C)[C@]3(C)CC[C@@H]12", "Potency": "inactive"},
      {"smiles": "CC(CO)C1CCC2(C)CC3C(CO)CC(O)C3C(C)(O)C/C=C/12", "note": "(stereo not given)", "Potency": "inactive"},
      {"smiles": "CC/C=C\\C/C=C\\C/C=C\\CCCCCCCC(=O)OCC(O)COC1OC(CO)C(O)C(O)C1O", "note": "(stereo not given)", "Potency": "inactive"},
      {"smiles": "O=C1NC(=O)C(c2cn(-c3ccccc3)nc2-c2ccc(F)cc2)N1", "note": "(stereo not given)", "Potency": "inactive"},
      {"smiles": "CC1=C(C)C(=O)OC(C(C)C2CCC3C4C5OC5C5(O)CC(OC6OC(CO)C(OC7OC(C)C(O)C(O)C7O)C(O)C6O)CC(O)C5(C)C4CCC23C)C1", "note": "(stereo not given)", "Potency": "inactive"},
      {"smiles": "CN(C)C/C=C/C(=O)Nc1cccc(C(=O)Nc2ccc(Nc3nccc(-c4cccnc4)n3)cc2)c1", "Potency": "12.6 µM (active)"},
      {"smiles": "COc1cc(N)c(Cl)cc1C(=O)NC[C@@H]1CCN2CCC[C@@H]12", "Potency": "inactive"},
      {"smiles": "CC(=O)OC1C[C@@]2(C)[C@@H](CC[C@@H](C)[C@]23Cc2c(O)cc4c(c2O3)CNC4=O)C(C)(C)[C@@H]1O", "note": "(stereo not given in full)", "Potency": "inactive"},
      {"smiles": "C=C(C(=O)O)[C@H]1C[C@]2(C)[C@@H](O)CC[C@]23O[C@H]1C[C@@H]3C", "Potency": "inactive"},
      {"smiles": "C[C@H](Oc1ccc(S(C)(=O)=O)cc1C(=O)N1CCN(c2ncc(C(F)(F)F)cc2F)CC1)C(F)(F)F", "Potency": "inactive"},
      {"smiles": "O=C1NC(Cc2ccccc2)C(=O)N2CCCC12", "note": "(stereo not given)", "Potency": "inactive"},
      {"smiles": "O=C(NCc1ccccn1)Nc1nnc(-c2ccco2)o1", "Potency": "inactive"},
      {"smiles": "CCCCNc1ncc2c(-c3ccc(F)cc3)nn(CC3CCC(N)CC3)c2n1", "note": "(stereo not given)", "Potency": "11.2 µM (active)"},
      {"smiles": "CC1CCC2C(C(=O)O)=COC(O[C@@H]3O[C@H](CO)[C@@H](O)[C@H](O)[C@H]3O)C12", "note": "(stereo not given in full)", "Potency": "inactive"},
      {"smiles": "COc1c2ccoc2cc2oc(CO[C@@H]3O[C@H](CO)[C@@H](O)[C@H](O)[C@H]3O)cc(=O)c12", "Potency": "inactive"},
      {"smiles": "C=C(C)C(=O)OC1C(OC(C)=O)/C(C=O)=C\\CC/C(CO)=C/C2OC(=O)C(=C)C21", "note": "(stereo not given)", "Potency": "inactive"},
      {"smiles": "COc1cc(/C=C/C=O)cc(OC)c1O[C@@H]1O[C@H](CO)[C@@H](O)[C@H](O)[C@H]1O", "Potency": "inactive"},
      {"smiles": "Cc1cc(OCc2nc(-c3ccccc3Cl)cs2)ccc1OCC(=O)O", "Potency": "inactive"},
      {"smiles": "Cc1cccc(C)c1-n1c(=O)c2cnc(Nc3ccc(N4CCN(C)CC4)cc3)nc2n2c3ccccc3nc12", "Potency": "2.82 µM (active)"},
      {"smiles": "O=C(Nc1ccc(S(=O)(=O)Nc2ccccc2Cl)c(Cl)c1)c1ccccn1", "Potency": "inactive"},
      {"smiles": "COc1ccc(CC2NCCc3c2[nH]c2ccc(C)cc32)cc1OC", "note": "(stereo not given)", "Potency": "inactive"},
      {"smiles": "C=C(C(=O)O)[C@@H]1CC[C@@]2(C)CC[C@H](O)[C@@]2(C(C)=O)C1", "Potency": "inactive"},
      {"smiles": "CC(C)(O)CC(CO)NC(=O)CC(O)CC(=O)Cc1ccccc1", "note": "(stereo not given)", "Potency": "inactive"}
    ]}
  ]
}
